Consider 1 sequence from article PMC7862700, “An all-to-all approach to the identification of sequence-specific readers for epigenetic DNA modifications on cytosine”.

Holding throughout (test): DAPPL (digital affinity profiling via proximity ligation, sequencing); 10 mM Tris-HCl pH 7.5, 50 mM NaCl, 1 mM DTT, 4% glycerol, room temperature, 30 min; GST-TFs on glutathione beads, 16-mer random dsDNA library, 0.1% formaldehyde crosslink after washing; high values mean tight binding
One assay has as its target T1, FLI1 (Homo sapiens, UniProt Q01543 1-452).
T1 sequence: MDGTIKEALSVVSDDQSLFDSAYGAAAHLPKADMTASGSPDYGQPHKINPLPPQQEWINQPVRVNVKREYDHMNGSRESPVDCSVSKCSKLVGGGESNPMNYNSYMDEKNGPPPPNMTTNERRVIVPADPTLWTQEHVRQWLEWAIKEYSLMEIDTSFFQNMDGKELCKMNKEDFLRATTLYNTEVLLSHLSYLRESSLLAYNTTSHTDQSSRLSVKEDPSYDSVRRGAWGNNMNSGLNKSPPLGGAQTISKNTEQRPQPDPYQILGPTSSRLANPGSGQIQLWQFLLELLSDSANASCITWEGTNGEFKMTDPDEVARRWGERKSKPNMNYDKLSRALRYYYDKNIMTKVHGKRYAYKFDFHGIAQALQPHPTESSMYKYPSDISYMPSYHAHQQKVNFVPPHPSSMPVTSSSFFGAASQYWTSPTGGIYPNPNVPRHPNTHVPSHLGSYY
The conditions noted are these: protein: recombinant; tags: N-terminal GST; dsDNA, one strand shown. The procedure, abridged: (§1)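 Sequencing on an Illumina NextSeq500 followed washing, crosslinking with 0.1% formaldehyde, proximity ligation (BsaI/T4 ligase, 1 h, 37 °C) and PCR amplification of pools that had been incubated for 30 min at room temperature with 200 nmole of a random double-stranded 16-mer DNA library in Tris/NaCl/DTT/glycerol buffer. Each pool held DNA-barcoded human transcription factors, expressed in yeast as GST fusions and captured on glutathione beads, plus a tag-only sample. Binding signal is a hexamer's read frequency for a factor divided by its frequency in the tag-only sample.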

The target in another assay is T2, ELK1 (Homo sapiens, UniProt P19419 1-428).
T2 sequence: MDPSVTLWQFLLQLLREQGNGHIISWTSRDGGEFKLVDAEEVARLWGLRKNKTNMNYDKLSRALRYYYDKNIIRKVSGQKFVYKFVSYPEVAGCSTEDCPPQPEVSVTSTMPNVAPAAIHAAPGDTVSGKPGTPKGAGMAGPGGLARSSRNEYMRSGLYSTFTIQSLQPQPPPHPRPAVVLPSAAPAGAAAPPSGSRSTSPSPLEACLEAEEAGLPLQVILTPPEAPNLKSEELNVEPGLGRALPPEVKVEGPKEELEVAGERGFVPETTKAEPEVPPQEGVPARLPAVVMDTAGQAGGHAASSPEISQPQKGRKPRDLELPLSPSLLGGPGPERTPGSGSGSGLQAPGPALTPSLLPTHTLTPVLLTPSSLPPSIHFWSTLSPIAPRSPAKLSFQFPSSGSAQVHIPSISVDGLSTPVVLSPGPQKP
The conditions noted are these: protein: recombinant; tags: N-terminal GST; dsDNA, one strand shown. The method in brief: as §1

The target of another assay is T3, GABPA (Homo sapiens, UniProt Q06546 1-454).
T3 sequence: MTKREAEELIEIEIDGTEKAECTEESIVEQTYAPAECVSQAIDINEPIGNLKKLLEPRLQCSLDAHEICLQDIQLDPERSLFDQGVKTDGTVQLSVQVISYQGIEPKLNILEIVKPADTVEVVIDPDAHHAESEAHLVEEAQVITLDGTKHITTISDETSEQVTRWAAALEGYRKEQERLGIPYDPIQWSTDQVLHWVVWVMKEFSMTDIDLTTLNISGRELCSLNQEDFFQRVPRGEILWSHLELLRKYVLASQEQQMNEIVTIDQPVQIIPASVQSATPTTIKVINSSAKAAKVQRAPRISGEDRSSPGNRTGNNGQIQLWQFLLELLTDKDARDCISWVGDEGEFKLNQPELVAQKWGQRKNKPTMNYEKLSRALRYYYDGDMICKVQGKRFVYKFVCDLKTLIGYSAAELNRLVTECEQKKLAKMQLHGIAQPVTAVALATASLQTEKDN
The note with it: protein: recombinant; tags: N-terminal GST; dsDNA, one strand shown. The procedure, abridged:
as §1

In another assay the target is T4, ERG (Homo sapiens, UniProt P11308 1-479).
T4 sequence: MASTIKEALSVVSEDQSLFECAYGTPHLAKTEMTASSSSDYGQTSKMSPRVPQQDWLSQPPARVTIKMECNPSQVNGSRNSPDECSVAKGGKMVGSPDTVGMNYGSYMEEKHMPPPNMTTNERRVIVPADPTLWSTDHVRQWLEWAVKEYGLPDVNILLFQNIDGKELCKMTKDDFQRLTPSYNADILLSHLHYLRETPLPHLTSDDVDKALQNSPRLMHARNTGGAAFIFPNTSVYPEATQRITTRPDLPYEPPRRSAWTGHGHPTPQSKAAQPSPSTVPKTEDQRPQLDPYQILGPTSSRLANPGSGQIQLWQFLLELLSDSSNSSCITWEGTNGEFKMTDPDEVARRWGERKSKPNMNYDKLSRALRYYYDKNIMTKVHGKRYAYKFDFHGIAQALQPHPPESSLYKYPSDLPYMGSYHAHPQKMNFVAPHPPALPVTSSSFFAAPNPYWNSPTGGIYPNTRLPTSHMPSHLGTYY
The note with it: protein: recombinant; tags: N-terminal GST; dsDNA, one strand shown. The procedure, abridged: as §1

The target of a further assay is ELF1 (Homo sapiens, UniProt P32519 1-619). The note with it: protein: recombinant; tags: N-terminal GST; dsDNA, one strand shown. The method in brief:
as §1

A further assay has as its target T5, EHF (Homo sapiens, UniProt Q9NZC4 1-300).
T5 sequence: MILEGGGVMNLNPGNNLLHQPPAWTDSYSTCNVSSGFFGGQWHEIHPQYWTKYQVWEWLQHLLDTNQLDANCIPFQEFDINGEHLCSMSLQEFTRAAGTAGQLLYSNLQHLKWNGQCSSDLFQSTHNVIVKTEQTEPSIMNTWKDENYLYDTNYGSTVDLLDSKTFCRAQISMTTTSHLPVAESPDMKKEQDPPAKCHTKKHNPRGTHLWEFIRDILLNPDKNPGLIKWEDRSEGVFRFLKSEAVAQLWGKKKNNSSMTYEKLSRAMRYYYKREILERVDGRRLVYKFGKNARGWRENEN
The note with it: protein: recombinant; tags: N-terminal GST; dsDNA, one strand shown. The method in brief:
as §1

Another assay concerns the target SPI1 (Homo sapiens, UniProt P17947 1-270). The note with it: protein: recombinant; tags: N-terminal GST; dsDNA, one strand shown. The method in brief: as §1
For another assay, the target named is SPIB (Homo sapiens, UniProt Q01892 1-262). The note with it: protein: recombinant; tags: N-terminal GST; dsDNA, one strand shown. The method in brief: as §1
For a further assay, the target named is T6, ELK3 (Homo sapiens, UniProt P41970 1-407).
T6 sequence: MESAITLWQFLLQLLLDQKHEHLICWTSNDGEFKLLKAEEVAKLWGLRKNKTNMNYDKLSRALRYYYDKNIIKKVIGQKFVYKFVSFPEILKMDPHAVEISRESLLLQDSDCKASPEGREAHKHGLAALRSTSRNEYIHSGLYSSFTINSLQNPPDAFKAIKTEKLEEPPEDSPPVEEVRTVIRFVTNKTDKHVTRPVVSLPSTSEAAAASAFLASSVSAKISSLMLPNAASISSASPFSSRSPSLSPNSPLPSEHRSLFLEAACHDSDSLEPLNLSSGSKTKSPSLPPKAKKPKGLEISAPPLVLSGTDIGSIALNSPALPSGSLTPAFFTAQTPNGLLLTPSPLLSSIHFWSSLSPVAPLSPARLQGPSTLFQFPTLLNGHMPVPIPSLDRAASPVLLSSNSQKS
The conditions noted are these: protein: recombinant; tags: N-terminal GST; dsDNA, one strand shown. The method in brief:
as §1

For a further assay, the target named is T7, FEV (Homo sapiens, UniProt Q99581 1-238).
T7 sequence: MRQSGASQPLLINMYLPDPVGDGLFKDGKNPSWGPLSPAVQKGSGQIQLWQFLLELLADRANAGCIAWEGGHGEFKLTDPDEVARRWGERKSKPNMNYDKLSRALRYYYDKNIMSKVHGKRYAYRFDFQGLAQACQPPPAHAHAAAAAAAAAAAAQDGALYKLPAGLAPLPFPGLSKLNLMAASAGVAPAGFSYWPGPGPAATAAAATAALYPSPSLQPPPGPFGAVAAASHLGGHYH
The note with it: protein: recombinant; tags: N-terminal GST; dsDNA, one strand shown. The procedure, abridged:
as §1

The target in the next assay is ETV5 (Homo sapiens, UniProt P41161 1-510). The note with it: protein: recombinant; tags: N-terminal GST; dsDNA, one strand shown. The method in brief: as §1
Another assay deals with HSF1 (Homo sapiens, UniProt Q00613 1-529). The note with it: protein: recombinant; tags: N-terminal GST; chain copies: 3; dsDNA, one strand shown. The procedure, abridged: as §1
Another assay addresses T8, SPIC (Homo sapiens, UniProt Q8N5J4 1-248).
T8 sequence: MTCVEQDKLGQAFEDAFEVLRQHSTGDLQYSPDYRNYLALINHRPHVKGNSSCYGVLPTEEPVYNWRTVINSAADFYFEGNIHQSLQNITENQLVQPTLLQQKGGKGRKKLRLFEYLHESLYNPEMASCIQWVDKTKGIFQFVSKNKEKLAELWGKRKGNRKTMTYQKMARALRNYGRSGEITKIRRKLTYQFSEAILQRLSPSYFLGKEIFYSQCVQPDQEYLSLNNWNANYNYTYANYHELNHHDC
The conditions noted are these: protein: recombinant; tags: N-terminal GST; dsDNA, one strand shown. The procedure, abridged: as §1

The target of another assay is ELF4 (Homo sapiens, UniProt Q99607 1-663). The note with it: protein: recombinant; tags: N-terminal GST; dsDNA, one strand shown. The procedure, abridged: as §1
Another assay concerns the target T9, ELK4 (Homo sapiens, UniProt P28324-2 1-405).
T9 sequence: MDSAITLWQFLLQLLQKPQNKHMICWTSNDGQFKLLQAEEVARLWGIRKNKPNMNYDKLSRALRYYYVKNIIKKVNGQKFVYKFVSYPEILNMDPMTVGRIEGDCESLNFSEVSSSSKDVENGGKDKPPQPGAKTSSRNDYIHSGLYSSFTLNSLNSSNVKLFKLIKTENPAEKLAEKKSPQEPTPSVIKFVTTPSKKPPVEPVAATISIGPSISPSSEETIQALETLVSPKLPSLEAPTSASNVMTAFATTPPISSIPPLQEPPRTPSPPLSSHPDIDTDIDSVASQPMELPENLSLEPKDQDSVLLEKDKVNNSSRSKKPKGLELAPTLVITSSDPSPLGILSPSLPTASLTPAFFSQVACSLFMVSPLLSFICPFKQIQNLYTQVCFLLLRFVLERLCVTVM
The conditions noted are these: protein: recombinant; tags: N-terminal GST; dsDNA, one strand shown. The procedure, abridged:
as §1

In another assay the target is T10, ETV2 (Homo sapiens, UniProt O00321 1-342).
T10 sequence: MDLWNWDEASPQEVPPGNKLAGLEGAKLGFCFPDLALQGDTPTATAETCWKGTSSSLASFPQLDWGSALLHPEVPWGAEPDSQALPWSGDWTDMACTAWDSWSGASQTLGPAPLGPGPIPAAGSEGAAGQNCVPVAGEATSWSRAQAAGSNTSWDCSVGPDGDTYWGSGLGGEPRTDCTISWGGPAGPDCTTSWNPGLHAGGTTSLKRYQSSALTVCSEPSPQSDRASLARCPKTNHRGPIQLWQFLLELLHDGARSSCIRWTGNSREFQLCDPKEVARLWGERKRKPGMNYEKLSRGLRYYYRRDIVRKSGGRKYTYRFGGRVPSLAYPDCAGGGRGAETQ
The note with it: protein: recombinant; tags: N-terminal GST; dsDNA, one strand shown. The procedure, abridged: as §1

The target in another assay is T11, ELF3 (Homo sapiens, UniProt P78545 1-371).
T11 sequence: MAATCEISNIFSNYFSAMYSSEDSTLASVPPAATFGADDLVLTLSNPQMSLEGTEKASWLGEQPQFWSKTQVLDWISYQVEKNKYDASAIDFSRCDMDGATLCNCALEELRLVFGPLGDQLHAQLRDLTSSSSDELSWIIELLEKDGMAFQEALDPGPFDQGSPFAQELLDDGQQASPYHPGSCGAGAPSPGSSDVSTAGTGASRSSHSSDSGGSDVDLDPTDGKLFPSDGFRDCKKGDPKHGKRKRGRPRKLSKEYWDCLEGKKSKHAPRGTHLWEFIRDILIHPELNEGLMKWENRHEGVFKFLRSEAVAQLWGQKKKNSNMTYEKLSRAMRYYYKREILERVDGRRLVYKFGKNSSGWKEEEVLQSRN
The note with it: protein: recombinant; tags: N-terminal GST; dsDNA, one strand shown. The method in brief: as §1

The target in the next assay is ETV1 (Homo sapiens, UniProt P50549 1-477). The conditions noted are these: protein: recombinant; tags: N-terminal GST; dsDNA, one strand shown. The method in brief:
as §1

ETV1, sequence (P50549 whole entry): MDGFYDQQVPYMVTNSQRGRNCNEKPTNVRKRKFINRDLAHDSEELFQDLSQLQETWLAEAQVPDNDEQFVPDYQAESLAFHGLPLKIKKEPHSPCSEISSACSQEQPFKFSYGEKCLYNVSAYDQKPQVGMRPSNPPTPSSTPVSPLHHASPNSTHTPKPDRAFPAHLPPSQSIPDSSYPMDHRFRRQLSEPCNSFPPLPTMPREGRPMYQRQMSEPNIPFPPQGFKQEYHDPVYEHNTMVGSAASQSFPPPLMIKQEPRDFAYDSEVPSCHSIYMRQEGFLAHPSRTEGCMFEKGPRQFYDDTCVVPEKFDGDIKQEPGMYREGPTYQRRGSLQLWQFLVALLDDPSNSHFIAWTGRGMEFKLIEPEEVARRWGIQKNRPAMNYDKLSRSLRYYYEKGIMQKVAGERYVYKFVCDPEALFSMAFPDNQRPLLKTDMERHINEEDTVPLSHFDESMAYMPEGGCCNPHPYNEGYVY
HSF1, sequence (Q00613 whole entry): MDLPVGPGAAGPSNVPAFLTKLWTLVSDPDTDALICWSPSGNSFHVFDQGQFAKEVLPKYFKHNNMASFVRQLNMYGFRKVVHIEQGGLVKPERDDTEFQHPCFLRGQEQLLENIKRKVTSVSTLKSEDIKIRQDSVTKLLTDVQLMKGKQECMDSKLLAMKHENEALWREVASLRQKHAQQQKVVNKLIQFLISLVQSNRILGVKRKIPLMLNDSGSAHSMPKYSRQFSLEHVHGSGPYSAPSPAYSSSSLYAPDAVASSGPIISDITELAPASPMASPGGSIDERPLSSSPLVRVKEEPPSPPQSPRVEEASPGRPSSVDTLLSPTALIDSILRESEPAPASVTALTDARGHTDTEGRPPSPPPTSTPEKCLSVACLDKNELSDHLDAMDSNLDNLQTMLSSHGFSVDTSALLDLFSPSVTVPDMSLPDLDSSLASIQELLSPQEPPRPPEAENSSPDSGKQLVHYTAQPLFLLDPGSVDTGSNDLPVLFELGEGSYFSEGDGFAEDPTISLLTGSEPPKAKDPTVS
ELF4, sequence (Q99607 whole entry): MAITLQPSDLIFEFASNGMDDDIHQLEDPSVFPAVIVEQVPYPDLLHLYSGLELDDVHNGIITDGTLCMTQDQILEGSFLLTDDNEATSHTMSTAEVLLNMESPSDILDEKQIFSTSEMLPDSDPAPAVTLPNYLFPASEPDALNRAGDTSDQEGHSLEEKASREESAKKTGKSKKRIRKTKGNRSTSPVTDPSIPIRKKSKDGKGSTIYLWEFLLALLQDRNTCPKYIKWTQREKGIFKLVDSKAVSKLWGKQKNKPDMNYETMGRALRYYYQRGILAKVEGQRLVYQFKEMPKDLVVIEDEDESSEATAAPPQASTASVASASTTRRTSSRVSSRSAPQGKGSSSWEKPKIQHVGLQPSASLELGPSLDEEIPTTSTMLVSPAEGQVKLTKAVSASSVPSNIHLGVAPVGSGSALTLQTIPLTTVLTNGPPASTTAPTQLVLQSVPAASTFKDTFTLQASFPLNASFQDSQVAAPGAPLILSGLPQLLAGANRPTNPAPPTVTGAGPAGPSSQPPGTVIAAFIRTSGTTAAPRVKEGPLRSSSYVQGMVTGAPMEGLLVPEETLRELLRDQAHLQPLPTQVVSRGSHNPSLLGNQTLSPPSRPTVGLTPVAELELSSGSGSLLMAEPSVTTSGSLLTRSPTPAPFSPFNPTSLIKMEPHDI
ELF1, sequence (P32519 whole entry): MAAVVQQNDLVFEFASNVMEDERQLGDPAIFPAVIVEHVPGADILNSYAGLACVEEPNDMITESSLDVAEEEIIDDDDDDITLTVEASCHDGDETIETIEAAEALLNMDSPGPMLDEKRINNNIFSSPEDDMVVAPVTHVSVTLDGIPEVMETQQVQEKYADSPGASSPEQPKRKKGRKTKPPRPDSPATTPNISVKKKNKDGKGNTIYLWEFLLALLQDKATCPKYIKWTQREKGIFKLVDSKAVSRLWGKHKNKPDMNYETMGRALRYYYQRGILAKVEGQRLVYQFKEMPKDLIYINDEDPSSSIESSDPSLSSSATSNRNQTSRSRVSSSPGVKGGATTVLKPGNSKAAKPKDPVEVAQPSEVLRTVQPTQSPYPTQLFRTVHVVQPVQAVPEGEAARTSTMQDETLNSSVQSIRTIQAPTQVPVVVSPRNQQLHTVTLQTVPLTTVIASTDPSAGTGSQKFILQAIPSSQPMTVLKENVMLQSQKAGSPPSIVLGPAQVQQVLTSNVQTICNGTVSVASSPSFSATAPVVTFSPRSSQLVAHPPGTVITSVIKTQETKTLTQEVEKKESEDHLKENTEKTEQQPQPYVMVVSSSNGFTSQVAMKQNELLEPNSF
ETV5, sequence (P41161 whole entry): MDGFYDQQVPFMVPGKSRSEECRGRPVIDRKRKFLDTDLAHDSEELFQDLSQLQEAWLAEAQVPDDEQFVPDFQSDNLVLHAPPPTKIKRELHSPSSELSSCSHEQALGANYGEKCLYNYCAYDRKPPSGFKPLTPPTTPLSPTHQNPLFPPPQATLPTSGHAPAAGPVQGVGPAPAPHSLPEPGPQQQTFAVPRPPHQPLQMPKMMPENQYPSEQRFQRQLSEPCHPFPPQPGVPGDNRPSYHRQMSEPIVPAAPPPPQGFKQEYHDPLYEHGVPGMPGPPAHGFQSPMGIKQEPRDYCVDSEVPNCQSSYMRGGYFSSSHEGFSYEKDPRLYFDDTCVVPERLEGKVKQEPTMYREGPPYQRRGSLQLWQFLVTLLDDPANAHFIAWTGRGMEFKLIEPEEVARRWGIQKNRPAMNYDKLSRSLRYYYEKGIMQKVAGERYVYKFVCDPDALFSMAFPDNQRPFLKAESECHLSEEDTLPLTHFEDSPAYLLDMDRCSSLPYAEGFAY
SPIB, sequence (Q01892 whole entry): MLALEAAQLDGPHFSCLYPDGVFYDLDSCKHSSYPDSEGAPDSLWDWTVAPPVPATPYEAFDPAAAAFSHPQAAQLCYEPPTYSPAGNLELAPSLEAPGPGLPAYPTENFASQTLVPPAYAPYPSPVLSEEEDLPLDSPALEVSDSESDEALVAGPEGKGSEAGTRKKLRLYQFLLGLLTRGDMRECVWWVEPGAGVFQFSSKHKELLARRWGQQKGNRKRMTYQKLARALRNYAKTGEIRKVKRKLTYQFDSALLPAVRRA

In the case of GTTTGA, the binding signal with FLI1 is 1.29 fold enrichment (6-mer frequency, TF over GST control); with ELK1, 1.19 fold enrichment (6-mer frequency, TF over GST control); with GABPA, 1.36 fold enrichment (6-mer frequency, TF over GST control); in the assay with ERG it was 1.12 fold enrichment (6-mer frequency, TF over GST control); with ELF1, 1.16 fold enrichment (6-mer frequency, TF over GST control); in the assay with EHF, 1.06 fold enrichment (6-mer frequency, TF over GST control). Moreover, the binding signal with SPI1 is 1.23 fold enrichment (6-mer frequency, TF over GST control); with SPIB, 1.16 fold enrichment (6-mer frequency, TF over GST control); in the assay with ELK3 it was 1.12 fold enrichment (6-mer frequency, TF over GST control); with FEV, 1.13 fold enrichment (6-mer frequency, TF over GST control); with ETV5, 1.19 fold enrichment (6-mer frequency, TF over GST control); in the assay with HSF1 it was 1.03 fold enrichment (6-mer frequency, TF over GST control). Also, the binding signal was 1.25 fold enrichment (6-mer frequency, TF over GST control) in the assay with SPIC; 1.13 fold enrichment (6-mer frequency, TF over GST control) in the assay with ELF4; 1.28 fold enrichment (6-mer frequency, TF over GST control) in the assay with ELK4; 1.22 fold enrichment (6-mer frequency, TF over GST control) with ETV2; 1.15 fold enrichment (6-mer frequency, TF over GST control) with ELF3; 1.2 fold enrichment (6-mer frequency, TF over GST control) with ETV1.
